Reference: PMC5540273 (PLoS ONE, 2017)

Experiments:
Details in all cases: concentration: 1 μM,replicates: in singlicate; n = 1
NEK11 = system: NEK11
NEK1 = system: NEK1
NEK2 = system: NEK2
NEK3 = system: NEK3
NEK4 = system: NEK4
NEK5 = system: NEK5
NEK6 = system: NEK6
NEK7 = system: NEK7
NEK9 = system: NEK9
NIK = system: T1, NIK
T1 construct: gene MAP3K14
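Note: KINOMEscan kinase panel screen.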

| Structure (SMILES) | %Inh (NEK11) [%] | %Inh (NEK1) [%] | %Inh (NEK2) [%] | %Inh (NEK3) [%] | %Inh (NEK4) [%] | %Inh (NEK5) [%] | %Inh (NEK6) [%] | %Inh (NEK7) [%] | %Inh (NEK9) [%] | %Inh (NIK) [%] |
| --- | --- | --- | --- | --- | --- | --- | --- | --- | --- | --- |
| CN(c1ccc2c(c1)nc(NCc1ccc(F)cc1)n2C)c1ccnc(Nc2ccc(CS(C)(=O)=O)cc2)n1.Cl [GW813244] | 0 | 0 | 0 | 36 | 0 | 0 | 0 | 0 | 21 | 0 |
| c1ccc(Oc2ccc(Nc3ccnc4ccc(-c5ccccn5)cc34)cc2)cc1 [GW407034] | 0 | 0 | 0 | 9 | 28 | 0 | 1 | 0 | 0 | 9 |
| Cc1ccc(Nc2ccnc(Nc3ccc4c(c3)CS(=O)(=O)C4)n2)cc1O.Cl [GW579362] | 5 | 31 | 17 | 46 | 3 | 70 | 0 | 23 | 27 | 27 |
| Cc1ccn2nc(-c3ccc(F)cc3)c(-c3ccncc3)c2c1.Cl [GW457859] | 43 | 12 | 0 | 3 | 0 | 0 | 0 | 0 | 4 | 38 |
| C[C@@H]1CCN(C(=O)N2CCCC2)C[C@@H]1N(C)c1ncnc2[nH]ccc12 | 0 | 4 | 0 | 39 | 5 | 0 | 8 | 0 | 0 | 0 |
| COc1cc2ncn(-c3cc(OCC4CCCCC4)c(C(N)=O)s3)c2cc1OC [GSK204559] | 0 | 12 | 40 | 0 | 10 | 9 | 0 | 21 | 33 | 16 |
| CCOC(=O)N1CCC(n2cnc(-c3ccc(F)cc3)c2-c2ccnc(N)n2)CC1 [SB-219952] | 20 | 0 | 0 | 21 | 15 | 26 | 0 | 31 | 23 | 0 |
| Cn1ccc2ncnc(Oc3ccc(NC(=O)Nc4cc(C(C)(C)C)on4)c(Cl)c3)c21 | 0 | 0 | 17 | 21 | 3 | 0 | 0 | 0 | 3 | 0 |
| C[C@@H]1CNc2c(sc3ccc4nc(-c5ccc(O)cc5)ccc4c23)C(=O)N1 | 0 | 0 | 0 | 20 | 0 | 0 | 38 | 11 | 8 | 84 |
| C[C@@H]1CNc2c(sc3ccc4nc(-c5ccncc5)ccc4c23)C(=O)N1 | 0 | 0 | 0 | 30 | 0 | 0 | 3 | 5 | 0 | 90.3 |
| CCn1c(-c2nonc2N)nc2cncc(CNC3CCNCC3)c21.Cl [SB-747651] | 11 | 0 | 0 | 15 | 28 | 2 | 0 | 6 | 38 | 13 |
| Cc1ccc(CC(=O)N2CCc3cc(-c4cn(C)c5ncnc(N)c45)ccc32)cc1 [GSK2634758] | 59 | 31 | 96.9 | 7 | 11 | 45 | 19 | 0 | 20 | 16 |
| COC(=O)c1cccc(NC(=O)NC2CCN(c3ccnc(Nc4cc(OC)c(OC)c(OC)c4)n3)C2)c1 (stereo not drawn) [GSK1379767] | 0 | 52 | 22 | 17 | 0 | 100 | 0 | 37 | 26 | 32 |
| N#Cc1cccc(C(=O)NC2CCN(c3ccnc(Nc4ccc(F)cc4)n3)C2)c1 (stereo not drawn) [GSK1379708] | 3 | 0 | 0 | 7 | 11 | 5 | 12 | 0 | 0 | 13 |
| CS(=O)(=O)c1cccc(CNc2nc(Nc3ccc4c(c3)[C@@H]3C[C@@H]4CNC3=O)ncc2C(F)(F)F)c1 | 0 | 0 | 0 | 23 | 1 | 0 | 19 | 12 | 2 | 26 |
| Cc1cccc2c(-c3ccncc3)c(-c3ccc(F)cc3)nn12.Cl [GW461487] | 4 | 0 | 0 | 0 | 0 | 16 | 0 | 0 | 15 | 10 |
| CSc1nccc(-c2c(-c3ccc(F)cc3)ncn2CCCN2CCOCC2)n1.Cl [SB-217146] | 0 | 0 | 0 | 38 | 0 | 0 | 0 | 8 | 0 | 33 |

| Structure (SMILES) | %Inh (NEK11) [%] | %Inh (NEK1) [%] | %Inh (NEK2) [%] | %Inh (NEK3) [%] | %Inh (NEK4) [%] | %Inh (NEK5) [%] | %Inh (NEK6) [%] | %Inh (NEK7) [%] | %Inh (NEK9) [%] | %Inh (NIK) [%] |
| --- | --- | --- | --- | --- | --- | --- | --- | --- | --- | --- |
| C[C@@H](Oc1cc(-n2cnc3cc(-c4cnn(C)c4)ccc32)sc1C(N)=O)c1ccccc1Cl [GSK580432] | 0 | 88 | 99.2 | 0 | 0 | 99.7 | 41 | 71 | 81 | 7 |
| COc1cccc(OC)c1C(=O)Nc1cccc(-c2nn3ccccc3c2-c2ccnc(Nc3cccc(F)c3)n2)c1 [GSK361065] | 0 | 0 | 4 | 7 | 0 | 10 | 17 | 0 | 0 | 0 |
| CS(=O)(=O)Nc1ccc(-c2ccnc3[nH]ccc23)cc1 [GSK993273] | 17 | 15 | 0 | 4 | 16 | 2 | 0 | 10 | 14 | 22 |
| FC(F)(F)c1cc(Br)cc(Nc2nccc(-c3cnn4ncccc34)n2)c1 [GW810578] | 0 | 0 | 1 | 15 | 2 | 30 | 51 | 60 | 15 | 21 |
| Cc1n[nH]c2cc(Nc3ccnc(Nc4cccc(CN5CCOCC5)c4)n3)ccc12 [GW682569] | 17 | 2 | 0 | 20 | 0 | 29 | 0 | 0 | 15 | 0 |
| Cl.Cl.NC[C@H](CC1CCCCC1)NC(=O)c1ccc(-c2ccnc3[nH]ccc23)s1 [GSK1581428] | 0 | – | 0 | 0 | 14 | 15 | 0 | 1 | 17 | 0 |
| CN(c1ccccc1CNc1nc(Nc2ccc3c(c2)CC(=O)N3)ncc1C(F)(F)F)S(C)(=O)=O | 0 | 0 | 0 | 32 | 0 | 0 | 26 | 64 | 53 | 0 |
| CN1CCN(CCNc2nc3cc(Oc4ccc(NC(=O)Nc5cc(C(F)(F)F)ccc5F)cc4)ccc3[nH]2)CC1.Cl.Cl [GW768504] | 0 | 0 | 0 | 20 | 0 | 1 | 0 | 0 | 0 | 0 |
| Cn1ccc2ncnc(Oc3ccc(NC(=O)Nc4cccc(C(F)(F)F)c4)c(F)c3)c21 | 0 | 0 | 15 | 17 | 0 | 7 | 27 | 0 | 0 | 0 |
| Cn1ccc2ncnc(Oc3ccc(NC(=O)Nc4cnn(C(C)(C)C)c4)c(Cl)c3)c21 | 0 | 0 | 0 | 12 | 0 | 6 | 2 | 0 | 0 | 0 |
| CC(=O)Nc1nc2cnc(Nc3cc(NC(=O)c4cccc(CC(C)(C)C#N)c4)ccc3C)nc2s1 | 0 | 13 | 6 | 30 | 0 | 0 | 13 | 5 | 5 | 0 |
| O=C(Nc1cccc(C(F)(F)F)c1)c1cccc(Oc2ccc3nccn3n2)c1 | 52 | 0 | 0 | 17 | 0 | 12 | 2 | 0 | 0 | 36 |
| O=C(Nc1cccc(Oc2ccc3nccn3n2)c1)Nc1cccc(C(F)(F)F)c1 | 0 | 0 | 8 | 7 | 0 | 0 | 0 | 0 | 0 | 27 |
| Cc1ccc(C(=O)Nc2ccc(Oc3ccc4nc(NC(=O)C5CC5)cn4c3)c(F)c2)c(=O)n1-c1ccccc1 | 0 | 0 | 5 | 0 | 0 | 0 | 0 | 0 | 0 | 0 |
| COc1cc2nccc(Nc3ccc(Oc4ccccc4)cc3)c2cc1OC.Cl [GI261656] | 0 | 0 | 0 | 0 | 0 | 0 | 0 | 0 | 2 | 0 |
| Nc1nccc(-c2ccc3c(N)n[nH]c3c2)n1 [GSK1034945] | 0 | 0 | 3 | 9 | 0 | 4 | 0 | 3 | 10 | 0 |
| CN1CCN(CCCNc2nccc(-c3c(-c4ccc(F)cc4)nn4cc(C(N)=O)ccc34)n2)CC1 [GW622475] | 0 | 0 | 8 | 6 | 10 | 15 | 0 | 25 | 41 | 5 |
